Assay outcomes deposited in PubChem BioAssay by National Center for Advancing Translational Sciences (NCATS).
Shown are actives, neighbours in structure and some others; about 19% of the full set was active somewhere.
DT40 TDP1 no CPT: qHTS for Inhibitors of human tyrosyl-DNA phosphodiesterase 1 (TDP1): qHTS in cells in absence of CPT; DT40 Tdp1-/- hTDP1 cells, no CPT, ATP luminescence, 48 h; hit rate 15% among 420,000; Potency, µM (series often up to 46.2 µM), inactives show top-dose activity change, negative = growth inhibition, usual class: inhibitors; AID 686978, 2013; also: nearly all actives have a fitted effect of over 55% in size
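Cells were dispensed at 400 per well, compounds added by pin tool, plates incubated ≥48 hr at 37 °C, then CellTiter-Glo added for 30 min at room temperature before luminescence reading. Line: DT40 Tdp1-/- complemented with hTDP1; camptothecin omitted.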
RORg inh: ROR gamma (mouse) transcription inhibition; P51450; Drosophila S2 Gal4-RORgamma UAS-luciferase reporter, 20 h; Potency, µM (doses to about 53.6 µM), without a hit: top-dose activity change, negative = inhibition, usual class: inhibitors; hit rate 5.4% among 310,000; AID 2551; also: nearly all actives have a fitted effect of over 60% in size
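Luciferase reporter read in Schneider cells carrying Gal4-RORγ (mouse) and UAS-Photinus luciferase; cells given compound 1 h before 700 uM copper sulfate induction, then incubated 20 h at ambient temperature.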
VP16 counter: Gal4-VP16 reporter inhibition counter-screen; Drosophila S2 Gal4-VP16 UAS-luciferase, luminescence, 20 h; Potency, µM (highest dose often 53.6 µM), for inactives: at the top dose activity, negative = inhibition, usual class: inhibitors; hit rate 3.5% among 310,000; AID 2546;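 also: Gal4-VP16 expression switched on by copper sulfate through the metallothionein promoter; nearly all actives have a fitted effect of over 50% in size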
DT40 TDP1 CPT: DT40-hTDP1 cell growth loss with CPT; chicken DT40 Tdp1-/-;hTDP1 cells + 20 nM CPT, ATP luminescence, 48 h; Potency, µM (doses to about 46.2 µM), for inactives: at the top dose activity change, negative = growth inhibition, hits mostly inhibitors; AID 686979; hit rate 12% among 420,000; also: nearly all actives have a fitted effect of over 55% in size
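Cell growth measured by CellTiter-Glo luminescence after a minimum 48 h, 37 C compound exposure with 20 nM CPT in Tdp1-knockout DT40 cells stably expressing hTDP1, seeded 400/well; qHTS titration format.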
TDP1 inh: blocks human tyrosyl-DNA phosphodiesterase 1; Q9NUW8; recombinant TDP1, AlphaScreen DNA substrate cleavage; Potency, µM (series often up to 130 µM), without a hit: at the highest dose activity change, negative = inhibition, actives largely listed as inhibitors; hit rate 0.28% among 350,000; also: nearly all actives have a fitted effect of over 40% in size
Target sequence (Q9NUW8 whole entry, looked up): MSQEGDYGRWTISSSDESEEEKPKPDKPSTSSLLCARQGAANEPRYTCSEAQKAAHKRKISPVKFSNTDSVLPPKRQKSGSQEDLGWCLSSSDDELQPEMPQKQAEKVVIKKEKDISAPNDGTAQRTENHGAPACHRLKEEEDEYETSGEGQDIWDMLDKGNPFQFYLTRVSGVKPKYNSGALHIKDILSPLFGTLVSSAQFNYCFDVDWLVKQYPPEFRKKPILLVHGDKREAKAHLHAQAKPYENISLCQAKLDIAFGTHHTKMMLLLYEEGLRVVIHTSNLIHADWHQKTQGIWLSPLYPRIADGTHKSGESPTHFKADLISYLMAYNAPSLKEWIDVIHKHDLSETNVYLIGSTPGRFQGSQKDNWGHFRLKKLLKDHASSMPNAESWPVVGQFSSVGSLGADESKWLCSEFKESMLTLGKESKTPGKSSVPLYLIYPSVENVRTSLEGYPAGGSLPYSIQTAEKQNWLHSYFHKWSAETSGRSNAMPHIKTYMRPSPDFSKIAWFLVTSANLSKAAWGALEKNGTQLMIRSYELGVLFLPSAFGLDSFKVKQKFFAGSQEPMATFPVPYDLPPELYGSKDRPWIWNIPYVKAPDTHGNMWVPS
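Compounds were preincubated with Tdp1 (1 nM final) for 15 min at room temperature before substrate (15 nM final) started a 5 min reaction; beads (10 ug/ml final) were then added for 10 min before AlphaScreen detection.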
* marks the source's active call; other numbers are inactive results; u = inconclusive; x = not tested or not shown; [ ] = dose if it differs, or a comment. Calls follow the shape of the dose curve; as a rule, active = well fitted curve in the direction sought with a large enough effect; inconclusive = small, poorly fitted or top-dose-only effect, or another doubt; inactive = no such curve, though single readings can be large; an effect the other way counts as inactive or inconclusive. % is scaled to controls: 0 for no effect and ±100 for the full control effect; potency is read from the fitted curve at half-maximal effect.

SMILES	DT40 TDP1 no CPT	RORg inh	VP16 counter	DT40 TDP1 CPT	TDP1 inh
CC(=O)Nc1ccc(/C(C)=N/Nc2nc(Nc3ccccc3)nc(N3CCOCC3)n2)cc1	7.3µM*	10µM*	u	5.2µM*	-1%
COc1ccccc1N(C)S(=O)(=O)c1ccc(Cl)c(C(=O)N2CCC2)c1	u	x	x	16µM*	1%
Cc1ccc(-n2ncc(C(=O)NCCN3CCCC3)c2C2CCN(C(=O)OC(C)(C)C)CC2)cc1	u	x	x	23µM*	3%
Cc1cc2c(=O)n(C)c(SCC(=O)NCC3CCCO3)nc2s1 (stereo not given)	-1%	x	x	6%	x
COc1ccc(-c2cccc(NS(=O)(=O)c3cccc([N+](=O)[O-])c3)c2)nn1	26µM*	x	x	u	6%
COc1cc(NC(=O)C(=O)NNC(=O)C2CCCCC2)c(OC)cc1Cl	u	u	u	-10%	-1%
CCCCC(=O)N(Cc1ccc2c(c1)OCO2)Cc1nc2ccccc2c(=O)[nH]1	u	11µM*	-22%	u	5%
Cc1cccc(N=Cc2[nH]c3ccc(Br)c(Cl)c3c2O)c1	u	-18%	u	26µM*	4%
COC(=O)CNC(=O)c1cc(-c2ccncc2)nc2ccc(C)cc12	3%	0%	-6%	-1%	3%
COc1ccc2[nH]c(=O)c(CN(CC3CCCO3)C(=S)Nc3ccc(C)cc3)cc2c1 (stereo not given)	16µM*	0%	2%	-29%	0%
NC(N)=N/N=C/c1ccc(OCc2ccccc2)c(OCc2ccccc2)c1	18µM*	u	u	u	8%
COc1ccc(CC(N)c2csc(Nc3nncc4ccccc34)n2)cc1 (stereo not given)	18µM*	x	x	u	x
COC(=O)C1CC23C=CCN4CCC5(c6ccccc6NC15C2C)C43 (stereo not given)	1.3µM*	0%	-5%	1µM*	x
CCc1ccc(C(=O)CSc2nc3ccccc3c(=O)[nH]2)cc1	1.6µM*	17%	u	1.5µM*	2%
CN(C)c1nc(OCCNC(=O)Nc2ccccc2)nc(N2CCCCC2)n1	-16%	28%	-6%	8%	-3%
O=C(NNC(=S)NC(=O)c1ccccc1[N+](=O)[O-])c1ccc(Cl)cc1Cl	u	5.6µM*	-1%	u	9%
O=C(N/N=C/c1ccccc1)C(O)c1ccccc1 (stereo not given)	10%	41%[1.91 µM]	21%	-10%	x
COc1cc(/C=C/c2nc3ccccc3c(=O)[nH]2)cc(Br)c1O	-5%	6%	-9%	-4%	-18%
O=C(NCCc1cccs1)C1CC(c2cccc(F)c2)=NO1 (stereo not given)	-10%	17%	u	2%	-4%
Cc1nn(C)c(C(=O)Nc2c(C)nn(Cc3c(F)c(F)c(F)c(F)c3F)c2C)c1Br	3.7µM*	24%	-4%	8.2µM*	3%
COc1ccc(S(=O)(=O)N2CCCCC2)cc1NC(=O)c1ccc([N+](=O)[O-])o1	21µM*	-3%	0%	15µM*	2%
Cc1cc(C)c2c(=O)n(CC(=O)Nc3ccc(Cl)cc3)sc2n1	2.6µM*	u	13µM*	4.1µM*	x
O=c1cc(CSc2nnnn2-c2ccc(O)cc2)nc2sccn12	u	u	-7%	-1%	3%
O=C(NCCO)N1c2ccccc2Sc2ccccc21	5%	-33%	-3%	27%	1%
COc1ccc(CN(C)C(=O)/C=C/[C@H]2O[C@@H](n3cc(C)c(=O)[nH]c3=O)C[C@@H]2O)cc1OC	0%	x	x	4%	x
SMILES	DT40 TDP1 no CPT	RORg inh	VP16 counter	DT40 TDP1 CPT	TDP1 inh
COc1ccc(NS(=O)(=O)c2ccc(N3CCCC3=O)cc2)cn1	6.5µM*	31%	-28%	4.6µM*	4%
CCOC(=O)c1c(C)[nH]c(CCC(=O)NCc2ccccc2C)c1C	13µM*	x	x	u	8%
CC(=O)Nc1ccc(N2CCCC(C)C2)c([N+](=O)[O-])c1 (stereo not given)	23µM*	21%	3%	-10%	6%
Cc1ccccc1NC(=S)N1CCN(c2ccccc2C)CC1	u	2.8µM*	5.6µM*	u	x
O=C(Nc1ccccc1C(=O)Nc1ccccn1)c1cc(F)c(F)cc1Cl	-19%	2%	3%	-21%	x
O=C(CCC(=O)N1CCOc2ccccc21)NCCN1CCOCC1	28%	-8%	0%	9%	x
COc1ccc(C(=O)C/C(=C\C(=O)c2ccc(C)cc2)c2ccccc2)cc1	23µM*	-23%	u	18µM*	5%
O=C(CCCc1ccccc1)c1ccccc1	11%	9%	-13%	-4%	35µM*
COc1ccc(S(=O)(=O)Nc2cccc3c2O[C@H](CN(C)S(=O)(=O)c2ccc(Cl)cc2)[C@H](C)CN([C@H](C)CO)C3=O)cc1	18µM*	x	x	u	1%
OC(c1ccc(F)c(F)c1)c1nc(-c2cccc(F)c2)cs1 (stereo not given)	u	x	x	15µM*	x
Cc1ccc2oc(-c3cccc(NC(=O)c4ccc(N5CCC(C)CC5)c([N+](=O)[O-])c4)c3)nc2c1	7.3µM*	x	x	18µM*	1%
CC(=O)c1ccc(C)cc1OC(=O)c1cccc(F)c1	-4%	14%	1%	14%	-8%
N#CC1=C(N)Oc2n[nH]c(-c3ccccc3)c2C1c1ccsc1 (stereo not given)	12µM*	-2%	-10%	u	1%
COc1ccc(-n2nnnc2CNC(=O)c2ccc(S(=O)(=O)N3CCOCC3)cc2)cc1	-13%	x	x	8%	1%
CCN(CCO)c1ccc(Nc2cc(-c3ccc(-c4ccccc4)cc3)ncn2)cc1	15µM*	x	x	18µM*	x
O=C(C1CCCO1)N1N=C(c2ccc(Br)cc2)CC1c1ccco1 (stereo not given)	15µM*	u	2%	u	4%
CCCNC(=S)Nc1ccc(CC(=O)OC)cc1	-5%	-40%	7%	16%	8%
O=c1[nH]c2ccccc2n1C1=CCCC1	u	0%	2%	-12%	4%
Nc1c(-c2ccc(Cl)cc2)cnn1-c1ccccc1	-8%	-27%	4%	-29%	x
OC(c1ccc(F)c(F)c1)c1nc(-c2ccc3c(c2)OCO3)cs1 (stereo not given)	u	x	x	21µM*	x
CC(Oc1ccccc1)C(=O)Nc1ccc(NC(=O)c2ccccc2)cc1 (stereo not given)	15%	-27%	-1%	4%	0%
Cc1cccc(OCC(=O)Nc2ccc3c(c2)N(C)C(=O)c2ccccc2S3)c1	10µM*	x	x	10µM*	0%
COc1ccccc1Nc1nc(NCC2CCCO2)c2ccccc2n1 (stereo not given)	21µM*	35%	-17%	23µM*	0%
CC(=O)Nc1ccc(NC(=O)c2oc3c(c2C)-c2nn(Cc4ccccc4Cl)cc2CC3)cc1	18µM*	x	x	8.2µM*	1%
